Reference: PubChem BioAssay
Results filed as inconclusive are left out. Calls of active or inactive are those of the source. Cut-off not given; nearly all actives show AC50 up to about 26 µM.

Assay: viability loss in pontine glioma line – cell-based, SU-DIPG-XXV, MIPE5.0, CellTiter-Glo, qHTS, dose response (AID 1347065);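 further: cells exposed to compound for 48 hours before ATP readout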
Conditions: CellTiter-Glo ATP luminescence

Structure (SMILES)	outcome	AC50
CN[C@@H](C)C(=O)N[C@H](C(=O)N1CCC[C@H]1C(=O)Nc1snnc1-c1ccccc1)C1CCCCC1	inactive	
COC1(c2sc3c(N4CCOCC4)nc(-c4cnc(N)nc4)nc3c2C)COC1		0.132 µM (active)
CC1(C(=O)O)CCC2(C)CCC3(C)C(=CC(=O)C4C5(C)CCC(OC6OC(C(=O)O)C(O)C(O)C6OC6OC(C(=O)O)C(O)C(O)C6O)C(C)(C)C5CCC43C)C2C1 (stereo unspecified)	inactive	
CCS(=O)(=O)Nc1ccc(Oc2ccc(F)cc2F)c(-c2cn(C)c(=O)c3[nH]ccc23)c1		2.95 µM (active)
CCNCCc1ccc(CN(CC)c2cc(OC)ccc2[C@@H]2CCc3cc(O)ccc3C2)cc1		8.33 µM (active)
CC(C)n1c(=O)cc(N[C@@H](C)c2ccccc2)[nH]c1=O		10.5 µM (active)
c1ccc(CNCc2ccc(CN3CCCNCCNCCCNCC3)cc2)nc1	inactive	
Cc1ccc(S(=O)(=O)Nc2cc(C(F)(F)F)ccc2C(=O)Nc2nc(-c3ccccc3)cs2)cc1		3.72 µM (active)
Cc1ccc(-n2c(C)cc(-c3nnc4n3CCCCC4)c2C)cc1		20.9 µM (active)
N#Cc1ccc(-c2c(-c3ncn[nH]3)sc(N3CCOCC3)c2C#N)c(F)c1		1.48 µM (active)
CN(C)N(C)C(=O)[C@@]1(Cc2ccccc2)CCCN(C(=O)[C@@H](Cc2c[nH]c3ccccc23)NC(=O)C(C)(C)N)C1	inactive	
O=C(Cc1cccc(OC(F)(F)F)c1)Nc1ccc(CCCCc2nnc(NC(=O)Cc3ccccn3)s2)nn1		14.8 µM (active)

Assay: JHH-DIPG-1 glioma cell viability, MIPE5.0 library, CellTiter-Glo luminescence, qHTS (AID 1347067);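 further: cells exposed to compound for 48 hours before readout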
Conditions: JHH-DIPG-1 glioma viability, CellTiter-Glo ATP luminescence

Structure (SMILES)	outcome	AC50
CONC(=O)Nc1ccc(-c2sc3c(c2CN(C)C)c(=O)n(-c2ccc(OC)nn2)c(=O)n3Cc2c(F)cccc2F)cc1	inactive	
Cc1c(C(=O)Nc2ccc(Oc3ccnc4[nH]cc(-c5ccccc5)c34)c(F)c2)c(=O)n(-c2ccc(F)cc2)n1C		16.6 µM (active)
Cc1ccc(NC(=O)[C@H]2CCCN(C(=O)c3c(C)cccc3F)[C@H]2c2ccc(NC3CCCC3)cc2)cc1C(F)(F)F	inactive	
CC1(C)CCC2(CC1)N[C@@H](C(=O)N[C@@H]1CC[C@@H](C(N)=O)OC1)[C@H](c1ccnc(Cl)c1F)[C@]21C(=O)Nc2cc(Cl)ccc21		20.1 µM (active)
c1cn2cc(-c3ccc4cn[nH]c4c3)nc(Nc3ccc(N4CCOCC4)cc3)c2n1		14.8 µM (active)
NC(=S)N/N=C/c1ncccc1N		14.8 µM (active)
O=C(NC[C@H](O)CN1CCc2ccccc2C1)c1ccnc(NC2CCC2)c1		23.5 µM (active)
CC(C)C(N)C(=O)OCC(CO)OCn1cnc2c(=O)[nH]c(N)nc21 (stereo unspecified)	inactive	
OC(c1ccc(-c2ccc(CN3CCN(Cc4ccncc4)CC3)cc2)c(F)c1)(C(F)(F)F)C(F)(F)F	inactive	
Cc1cc(O)c(-c2ccc([C@@H](C)CN(C)C)cc2)c2c1[nH]c(=O)c1sccc12		0.417 µM (active)
Cc1c(NC(=O)c2cc(C(N)=O)nc3cc(F)ccc23)c(C(F)(F)F)nn1Cc1ccc(C(C)(C)C)cc1		23.5 µM (active)
NC(=O)c1cccc(-c2cc(Nc3ccc(OC(F)(F)F)cc3)ncn2)c1		20.9 µM (active)
O=C(NO)c1cnc(NC2(c3ccccc3)CC2)nc1		2.95 µM (active)
C=Cc1cc(O)cc2nc(-c3ccc(O)c(F)c3)oc12	inactive	
COc1ncc(Nc2ncc([C@H](C)N3CCN(S(C)(=O)=O)CC3)cc2-c2nc(C)nc(N)n2)cc1F		1.18 µM (active)
COc1ccc(-n2cnc3cc(C(=O)N4CCCCC4)ccc32)cc1	inactive	
C[C@@H](C(=O)Nc1ccc(Cl)cc1)C1CCC(c2ccnc3ccc(F)cc23)CC1 (stereo partly specified)	inactive	
O=C1OC(COc2ccccc2[N+](=O)[O-])CC1Cc1ccccc1 (stereo unspecified)	inactive	
CCS(=O)(=O)N1CCN(c2ccc(Nc3ncc(C(N)=O)c(NC4CC4)n3)cc2)CC1		14.8 µM (active)
CCCCOC(=O)NS(=O)(=O)c1sc(CC(C)C)cc1-c1ccc(Cn2ccnc2)cc1		20.9 µM (active)
CN1C(=O)N[C@H](Cc2c[nH]c3c(Cl)cccc23)C1=O	inactive	
CN(C)c1cc(NC(=O)CNC(C)(C)C)c(O)c2c1C[C@H]1C[C@H]3[C@H](N(C)C)C(=O)C(C(N)=O)=C(O)[C@]3(O)C(=O)C1=C2O	inactive	
CCN1C(=O)CNc2ncc(-c3ccc(-c4ncn[nH]4)nc3C)nc21		5.9 µM (active)
Nc1nccc2c1ncn2[C@@H]1C=C(CO)[C@@H](O)[C@H]1O	inactive	
